This is a sample that favours compounds with a hit; in the whole collection about 3.5% have one here.
ANO1 activ = mouse TMEM16A channel activation, primary screen; 340,000 compounds, 0.3% hits; HEK293 TMEM16A/YFP-H148Q/I152L, iodide quench fluorescence; stronger effect = lower value; B-score at 10 µM;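 active means fluorescence-ratio B-score plate-corrected deviation score at least 3 library SD below zero, with starting fluorescence score within 5 deviations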;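 further: channel opened by trigger with iodide after compound preincubation; score built on the fluorescence ratio of max minus min over baseline; more negative score means more quench and so TMEM16A activation or potentiation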
KCNK9 inh = inhibitors of human KCNK9 two-pore domain potassium channel; Q9NPC2; HEK293 KCNK9, FluxOR thallium flux fluorescence; stronger effect = lower value; B-score at 10 µM; 310,000 compounds, 1.2% hits;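 active means ratio B-score over 3 SD below the library mean, with starting fluorescence within 5 SD of its mean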;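 further: negative B-score means less thallium flux so channel inhibition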
ANO1 block = inhibitors of mouse TMEM16A calcium-activated chloride channel. Q8BHY3. normalized B-score (activity score, 25-100; higher = stronger inhibition) at 10 µM. AID 588511. HEK293 TMEM16A/YFP iodide influx fluorescence, ionomycin. 310,000 compounds, 1.2% hits;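 active means ratio plate-corrected score three or more library SD toward inhibition, starting fluorescence score within five deviations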;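 further: score derived from kinetic fluorescence span divided by baseline fluorescence per well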
KCNK3 block = human KCNK3 channel inhibition, primary screen; CHO-KCNK3 thallium flux, FluxOR fluorescence; stronger effect = lower value; B-score at 10 µM; 340,000 compounds, 0.84% hits; AID 602410;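 active means B-score under library mean minus 4 SD, starting fluorescence ratio at most library mean plus 5 SD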;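 further: more negative B-score means stronger inhibition of thallium flux through KCNK3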
Kir21 block = blocks the mouse Kir2.1 inward-rectifier potassium channel; P35561; HEK293-Kir2.1, FluxOR thallium flux fluorescence; stronger effect = lower value; B-score at 10 µM; 310,000 compounds, 0.85% hits;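 active means fluorescence ratio B-score at or below minus 3 SD of library scores, with starting-brightness B-score within 2 SD, cut at about -4.2 in these data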;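 further: channel flux triggered by added potassium and thallium sulfate stimulus; B-score of peak minus minimum fluorescence over baseline after thallium stimulus; more negative B-score means stronger Kir2.1 block with less thallium influx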
Target sequence (P35561 whole entry, looked up): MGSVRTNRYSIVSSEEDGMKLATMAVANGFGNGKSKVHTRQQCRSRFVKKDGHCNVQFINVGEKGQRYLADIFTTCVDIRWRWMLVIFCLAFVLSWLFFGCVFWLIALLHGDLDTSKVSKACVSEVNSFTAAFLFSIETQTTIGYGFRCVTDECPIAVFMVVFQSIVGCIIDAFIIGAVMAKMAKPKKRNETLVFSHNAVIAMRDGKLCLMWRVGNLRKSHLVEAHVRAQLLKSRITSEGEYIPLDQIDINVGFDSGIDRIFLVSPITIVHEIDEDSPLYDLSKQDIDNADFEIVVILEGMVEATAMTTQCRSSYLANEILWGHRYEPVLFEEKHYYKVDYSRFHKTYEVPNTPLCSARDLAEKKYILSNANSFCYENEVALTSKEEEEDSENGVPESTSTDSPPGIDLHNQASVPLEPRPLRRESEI
* hit, by the source's call; i = inactive; x = not tested or not shown.

SMILES | ANO1 activ | KCNK9 inh | ANO1 block | KCNK3 block | Kir21 block
Cc1cc(N2CCN(c3ccccc3)CC2)nc(-c2ccccc2)n1 | i | -7.6* | i | i | -1.6
C[n+]1ccc(/C=C/c2c[nH]c3ccc(F)cc23)cc1 | i | -6.7* | i | i | -6.7
CC(C)CCNC(=S)Nc1ccc([N+](=O)[O-])cc1 | i | i | 100* | i | -11*
Cc1ccc(S(=O)(=O)N2CCC(=O)N(C(COCc3cccc(Cl)c3)Cc3ccccc3)CC2)cc1 (configuration not stated) | -11* | i | i | i | 0.38
O=c1cc(C(F)(F)F)[nH]c2c(C(F)(F)F)cccc12 | i | i | 100* | i | -0.73
O=[N+]([O-])c1ccc(NNC(=S)Nc2ccc(F)cc2)cc1 | i | i | 100* | i | 1.8
CCCCN(C(=O)C(C)Oc1ccc(Br)cc1)c1c(N)n(Cc2ccccc2)c(=O)[nH]c1=O (configuration not stated) | i | i | i | i | 0.66
Cc1c(C)n(Cc2ccccc2)c2ccc(C(=O)NCCCN3CCOCC3)cc12 | i | i | i | i | -3.2
Cc1ccc(C)c(C(C)NC(=O)Cc2cccs2)c1 (configuration not stated) | i | i | i | i | -0.67
O=C(NCc1cccc(Br)c1)c1cc(-c2ccccc2)nn1CC1CC(c2cccc([N+](=O)[O-])c2)=NO1 (configuration not stated) | i | -7.1* | i | i | -0.61
CC(C)=CCC/C(C)=C/CNC(=O)C[C@H]1C[C@H](C(=O)N2CCCCC2)[C@@]2(C)c3[nH]c4cc(CCC(=O)N(C)C)ccc4c3CCN2C1=O | x | x | x | i | x
Cc1ccc(N(C(=O)c2snc(C(N)=O)c2N)C(C(=O)NCc2ccccc2)c2ccncc2)c(C)c1 (configuration not stated) | i | i | i | i | -0.67
CN1N=C2c3ccccc3CCC2C1c1ccc(C(F)(F)F)cc1 (configuration not stated) | x | i | i | x | 0.37
C=C(C)CSc1nnc2[nH]c(=O)cc(N)n12 | -6.4* | i | i | i | -0.27
O=C(NCC1CCCO1)c1sc(=S)n2c1[nH]c(=O)c1ccc(C(=O)N3CCCCC3)cc12 (configuration not stated) | i | i | i | i | -0.74
C[N+](C)(C)CCOC(N)=O | -5.7* | x | i | i | x
CCOC(=O)c1ccc(NC(=O)CSc2nc3c(c(=O)n2CC)SC(C)C3)cc1 (configuration not stated) | i | -6.7* | i | i | -2.2
COc1ccc(C(=O)N2CCc3[nH]nc(-c4ccccc4)c3C2)cc1 | i | i | i | i | -0.43
CN(C)c1ccc2c3c(ccc(N(C)C)c13)C(=O)OC2 | i | i | i | i | 0.11
COc1ccc(/C=C/C(=O)NCCCN2CCOCC2)cc1 | i | i | i | i | 0.01
CCOc1cc2c(cc1O)C(=NOC)CC1C2CCC2(C)C(O)CCC12 (configuration not stated) | -6.6* | x | x | i | x
O=C(O)c1cccc(Cn2c(Cl)c(/C=N/Nc3ccccc3)sc2=O)c1 | -35* | i | i | i | 0.35
Cc1ccc(/C=C/S(=O)(=O)NCCC(=O)NCc2ccccc2F)cc1 | i | x | x | i | x
O=C(CN1CCN(c2ccc(O)cc2)CC1)Nc1ccc2c(c1)OCCCO2 | i | x | x | i | x
CO/N=C/c1ccc(N2CCN(C(=O)c3ccc(F)cc3)CC2)c([N+](=O)[O-])c1 | i | i | 100* | i | 0.82
COc1ccc(CNC(=O)c2sc3nc4c(c(C(F)(F)F)c3c2N)CCC4)cc1 | x | i | i | x | -5.1*
O=[N+]([O-])c1ccccc1-c1ccc(C(=S)N2CCCC2)o1 | i | i | i | i | 0.84
CS(=O)(=O)c1cccc(C(=O)OCC(=O)c2ccc3c(c2)OCCO3)c1 | i | x | x | i | x
COc1ccc(N2CCc3c(C)nc4c(OC)cc(OC)cc4c32)cc1 | i | i | i | -10* | -4.7*
COc1cc(/C=C2\C(=N)N3N=C(S(C)(=O)=O)SC3=NC2=O)ccc1OCCOc1ccccc1C | i | i | 100* | i | 1.4

Screening results as filed in PubChem BioAssay.
